These entries were drawn from the full list.
aSyn UTR act: Activators via SNCA 5'UTR binding, MLPCN. alpha-synuclein 5'UTR reporter, activators screen. activity score, % (tested at 7.5 µM), hits read low. 300,000 compounds, 7.1% hits. AID 1814, 2009; in the data active means activity score below about -60%
Hits are given with their value; i = inactive.

SMILES | aSyn UTR act
c1ccc(Cn2cc(CSc3ccccc3)nn2)cc1 | -137.1
O=C(/C=C/c1ccccc1)C1=C(O)C(=O)N(CCO)C1c1ccccc1[N+](=O)[O-] (stereo not given) | -62.5
O=C(Nc1ccc(Cn2cccn2)cc1)c1ccc(COc2ccccc2Br)cc1 | -107
Cc1ccc(C(=O)Nc2ccc3c(c2)OCO3)o1 | -118
O=C(Nc1cnc2ccccc2c1)c1ccncc1 | -109.9
CCCC(=O)Nc1ccc(C#Cc2ccccc2)cc1 | -68
CCCOc1ncnc2c1[nH]c1ccc(OC)cc12 | -130
COc1cc2ccccc2cc1C(=O)Nc1ccccc1Cl | -139
COc1ccc(S(=O)(=O)N[C@@H](C)C(=O)OCC(=O)Nc2cc3oc4ccccc4c3cc2OC)cc1 | -129
O=C(Nc1ccc(N2CCN(C(=O)c3ccccc3)CC2)cc1)c1ccc(Br)o1 | -69
O=C(Nc1ccc(Cl)cc1Cl)C1=Cc2ccccc2OC1 | -191.7
COc1cccc(CNc2cc(C)ccn2)c1O | -94
CC(C)CNC(=O)C1CCN(Cc2ccc(OCc3ccccc3)cc2)CC1 | -95.0
O=C(N=Nc1c(O)[nH]c2ccccc12)c1ccco1 | -170
Cc1cc(NC(=O)c2cccnc2)ccc1Br | -147.3
O=C(NC(=Nc1nc2ccccc2o1)NC(=O)c1ccccc1)c1ccccc1 | -104.5
CN(N=Nc1ccc([N+](=O)[O-])cc1)c1ccccc1 | -112
CC1(C)CC(/C=C/c2ccccc2)=Nc2ccccc2N1 | -155
Cc1ccc(NC(=O)C2CCCN(c3ncccn3)C2)cc1F (stereo not given) | -269
Cc1ccc(Nc2nnc(SCC(=O)Nc3cccc(S(=O)(=O)N4CCCCC4)c3)s2)cc1 | -119
CC(=O)NC(c1ccc(Cl)cc1Cl)c1ccc2cccnc2c1O (stereo not given) | i
CC1CC/C(=C\c2ccc3c(c2)OCO3)C(=O)/C1=C/c1ccc2c(c1)OCO2 (stereo not given) | -79.8
Fc1ccc(OCc2cc(-c3ccccc3)no2)cc1 | -149
Cc1cc(O)c(C(=O)/C=C/c2ccccc2)c(=O)o1 | -103.2
Cc1cc(C(=O)CSc2nc3ccccc3c(=O)[nH]2)c(C)n1CC1CCCO1 (stereo not given) | -114.9
SMILES | aSyn UTR act
CCN(CC)C(=O)CSc1nnc(-c2ccccc2)o1 | -137
COc1ccc(-c2coc3cc(O)ccc3c2=O)cc1 | -134.4
CCC(=O)c1ccc(N2CCCCCC2)c(F)c1 | -133
COc1ccc(-c2csc(NC(=O)c3ccccc3NS(=O)(=O)c3ccc(F)c(F)c3)n2)cc1 | i
CCc1nc(SCc2ccc(OC)cc2)n[nH]1 | -82
CCCOc1ccc(/C=C/C(=O)Nc2ccc([N+](=O)[O-])cc2)cc1 | i
Cc1cc(C)n2nc(C(=O)Nc3ccc4c(c3)OCO4)cc2n1 | -84.3
COc1ncccc1-c1nnn(-c2ccc(Cl)nc2)n1 | -74.0
Cc1cc(C)n(CCC(=O)N/N=C/c2c(O)ccc3ccccc23)n1 | i
C=CCSc1nnc(-c2ccc([N+](=O)[O-])cc2)o1 | -140
O=C(NC(=S)Nc1ccc2c(c1)OCCO2)c1ccccc1F | -154.5
Cn1c(SCC(=O)c2ccc(F)cc2)nnc1-c1cnccn1 | -63
COc1ccc(/C(N)=N/OC(=O)C2CCCCC2)cc1OC | -86
CCN(C(=O)c1cc2c(=O)n3ccccc3nc2s1)C1CCCCC1 | -71.0
Cc1ccccc1/C=N/Nc1nc2ccccc2[nH]1 | -114.8
CCC(=O)Nc1nc2ccccc2n1Cc1ccc(Cl)cc1 | i
O=C(/C=C/c1cccs1)Nc1cccc(NC(=O)/C=C/c2cccs2)n1 | -181
Cc1ccc(NC(=O)c2ccc(CSc3nnc(C)s3)cc2)c(C)c1 | -68
COc1cccc(NC(=O)COc2ccccc2)c1 | -144
Cc1ccc2nc(/N=C(\N)NC(=O)NC3CCCCC3)nc(C)c2c1 | -149
COc1ccc(-c2oc3ccc(N4CCOCC4)cc3c2C#Cc2ccc(N)cc2)cc1 | -91.6
COc1ccc(-c2ccc(SCC(=O)NC3CCCCC3)nn2)cc1 | -83
COC(=O)c1ccccc1NC(=O)NCCc1ccccc1OC | -133.7
Cc1ccc(O)c(C(=O)CC(=O)c2cccc(F)c2)c1 | -85
O=C(O)c1ccc(Nc2nc(-c3ccccc3)cs2)cc1 | -113.9
SMILES | aSyn UTR act
COc1cccc(-c2cc(=O)c3cc(NC(=O)c4ccc(N(C)C)cc4)ccc3[nH]2)c1 | i
CCOC(=O)CSc1nc2cc(OCC)ccc2cc1C#N | -209
COc1cc(-c2ccc(=O)[nH]n2)ccc1OC(F)F | i
Nc1nnc(COc2ccc(Br)cc2Br)s1 | -98
COc1cccc(NC(=O)CNC(=O)c2ccccc2)c1 | -66
COc1cccc(-c2cc3nc(-c4ccccc4)cc(=O)n3[nH]2)c1 | -167
Cc1cc(N2CCCCC2)nc(SCC(=O)c2ccccc2)n1 | -119
O=c1cc(-c2ccccc2)[nH]c2ccccc12 | i
Cc1ccc(OCc2ccc(-c3ccccc3)cc2)c([N+](=O)[O-])n1 | -83.6
O=C(Nc1ccc(C(=O)Oc2ccccc2)c(O)c1)c1ccccc1 | -66.2
Cc1ccc(N/N=C/C=C/c2ccco2)cc1 | -157
CN(C)CCCNC(=O)c1ccc(-c2nc(-c3ccc(Cl)cc3)cs2)cc1 | i
COc1cccc(/C=N/Nc2nc(C)cc(=O)[nH]2)c1OC | -79.4
CCCC(=O)NC(=S)Nc1nc(-c2ccc(OC)cc2)cs1 | -65.3
O=C(CCl)Nc1ccccc1Sc1ccc(Cl)cc1 | i
C/C(=N\NC(=O)C(C)n1nc(C)c([N+](=O)[O-])c1C)c1ccccc1O (stereo not given) | i

High-throughput results (PubChem BioAssay)
